From PubChem BioAssay (NCATS)
Records with an inconclusive call do not appear. Activity calls are given as the source filed them. Unless noted, the call rests on the fitted dose curve; in most records, active means well fitted curve in the direction sought with a large enough effect; inconclusive means small, poorly fitted or top-dose-only effect, or another doubt; inactive means no such curve, though single readings can be large; an effect the other way counts as inactive or inconclusive.

Tests used:
[1] = AP1 Signaling Pathway (AID 357; active means well fitted curve in either direction with a large enough effect, not every such curve was filed as active; further: on the % scale 0 is the no-effect control and ±100 the full control effect); details: ME-180 AP-1-bla reporter, EGF-induced, beta-lactamase ratio, 5 h; at 17.2 µM (top of the series) unless noted
Outline: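 AP-1-bla ME-180 cells with beta-lactamase reporter under AP-1 response element, stimulated with EC50 EGF; compounds titrated, 5 hours at 37 degrees Celsius. CCF4 read at 460/530 nm ratio; positive and negative modulators judged by AC50.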

[2] = NFAT Signaling Pathway (AID 444; active means well fitted curve in either direction with a large enough effect, not every such curve was filed as active;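 further: carbachol stimulus at about its EC50 of 1 µM final; on the % scale 0 is the no-effect control and ±100 the full control effect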); details: Jurkat NFAT-bla M1, carbachol, beta-lactamase ratio, 5 h; at 17.2 µM (top of the series) unless noted
Outline: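 Jurkat cells with NFAT-driven β-lactamase reporter and co-expressed M1 receptor, stimulated with carbachol (final 1 uM, ~EC50), compound titration, 5 h at 37 °C. CCF4 loaded 1 h at RT; 460/530 nm ratio gave %activity and AC50.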

[3] = Stat Signaling Pathway (AID 446; active means well fitted curve in either direction with a large enough effect, not every such curve was filed as active;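 further: ME-180 cervical cancer cells given 40 pM IL-6 alongside compound; SIE-controlled beta-lactamase reporter measured as 460/530 nm FRET emission ratio; on the % scale 0 is the no-effect control and ±100 the full control effect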); details: ME-180 SIE beta-lactamase reporter, IL-6 stimulated, 5 h; at 17.2 µM (top of the series) unless noted
Outline: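 ME-180 SIE-bla cells; overnight plating; cpd + IL-6 40 pM, 5 h, 37 C; LiveBLAzer 2.5 h RT; 460/530 nm emission ratio. Normalized to 300 pM IL-6 and 125 nM JAK inhibitor controls.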

[4] = target: Glucocorticoid receptor (Homo sapiens) (UniProt P04150); assay: GR-GFP Redistribution (AID 450;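 active means compounds whose dose series gives a full or clear partial fitted curve of increased nuclear translocation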; further: potency means the concentration at half of the fitted maximal effect)
[5] = target: Glucocorticoid receptor (Homo sapiens) (UniProt P04150); assay: GR-EFC Redistribution (AID 451; calls by dose curve; further: potency means the concentration at half of the fitted maximal effect); details: CHO-K1 GR-EFC translocation, beta-gal luminescence, 2 h
Outline: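 CHO-K1 cells expressing nuclear EA and GR-ED fragments of b-gal; compounds titrated up to 46 uM final, 2 h at 37 C. GR nuclear translocation read as complemented b-gal luminescence after 1 h RT detection.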

[6] = target: Mitogen-activated protein kinase 10 (Mus musculus) (UniProt Q61831); assay: JNK3 AlphaScreen Assay (AID 530; active means well fitted curve in either direction with a large enough effect, not every such curve was filed as active;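 further: kinase came from lysate of stimulated human HepG2 cells; signal reports phosphorylation of biotinylated GST-cJun 1-79 at Ser73 with 10 µM ATP; on the % scale 0 is the no-effect control and ±100 the full control effect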)
Outline: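 qHTS format: compounds tested as titrations against IL-1beta/TNF-alpha-activated HepG2 lysate JNK3 with biotin-GST-cJun substrate and 10 uM ATP at room temperature. Loss of anti-phospho-cJun AlphaScreen signal indicates inhibition.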

[7] = target: 3',5'-cyclic-AMP phosphodiesterase 4B (Homo sapiens) (UniProt Q07343); assay: qHTS Assay for Inhibitors of PDE-IV (AID 607; active means well fitted activation curve with a large enough effect in the main read-out, with a control signal flat, not every such curve was filed as active; further: % of control where 0% means no effect)
Outline: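 ACTOne HEK293 cells carry a modified cAMP-gated CNG channel and express endogenous PDE4; plated 1000 cells/well, compounds up to 22.9 uM final. Membrane-potential dye fluorescence (ex 535/em 590) was read; parental cells received 10 uM forskolin + 100 uM RO 20-1724.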

[8] = target: Guanine nucleotide-binding protein G(i) subunit alpha-1 (Homo sapiens) (UniProt P63096); assay: qHTS Assay for Inhibitors of RGS12 GoLoco Motif Activity (Green Fluorophore) (AID 879);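 further: 0% = labeled peptide with Gαi1 and full inhibition = labeled peptide alone without protein; negative values mean loss of peptide binding seen as reduced polarization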
Outline: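 Fluorescence polarization assay: 50 nM Gαi1 with 10 nM FITC-labeled RGS12 GoLoco peptide in 10 mM Tris pH 7.5, 150 mM NaCl, 0.1 mM GDP, 0.05% NP40, 10 min at room temperature with compound.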

[9] = qHTS Assay for Identification of Small Molecule Agonists for Thrombopoietin (TPO) Signaling Pathway (AID 917); further: potency means the concentration at half of the fitted maximal effect
Outline: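 Murine Ba/F3 cells expressing human TPO receptor and GPIIb-promoter luciferase, IL-3-starved overnight, given compound plus TPO at 26 pM (EC50). After 24 h at 37 C, 5% CO2, luminescence read.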

[10] = target: Muscarinic acetylcholine receptor M1 (Rattus norvegicus) (UniProt P08482); assay: qHTS Assay for Antagonists of Acetylcholine Muscarinic M1 Receptor: Measurement of IP-One Response (AID 944); further: nearly all actives have a fitted effect of over 75% in size
Outline: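 CHO cells expressing rat M1 receptor, recovered overnight, were pre-incubated 10 min with compound, then stimulated 30 min with carbachol at EC80 (200 nM) in LiCl-containing buffer, pH 7.4. IP1 accumulation was read by HTRF (620/665 nm).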

[11] = target: Pyruvate kinase (Leishmania mexicana) (UniProt Q27686); assay: qHTS Validation Assay for Inhibitors of Leishmania Mexicana Pyruvate Kinase (AID 945);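 further: 0% = DMSO only neutral control wells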
Outline: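 Eight-point qHTS titrations; enzyme 0.2 nM LmPYK (E451W mutant); substrates 0.5 mM PEP, 0.1 mM ADP; 7 mM MgCl2; 1 h room temperature; PKLight luminescence normalized to neutral control.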

[12] = target: Pyruvate kinase PKM (Homo sapiens) (UniProt P14618); assay: qHTS Assay for Activators of Human Muscle Pyruvate Kinase (AID 954; active means well fitted curve in the direction sought with a large enough effect, not every such curve was filed as active;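 further: 0% = uninhibited enzyme and -100% = no enzyme or full thiadiazolimine inhibition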)
Outline: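 Luminescence from a luciferase ATP-detection/stop reagent reported PKM2 activity. Reactions contained 0.1 nM purified human enzyme, 0.5 mM PEP, 0.1 mM ADP and 7 mM MgCl2 at pH 7.2, run 1 h at RT.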

[13] = target: Alpha-galactosidase A (Homo sapiens) (UniProt P06280); assay: Counterscreen for Glucocerebrosidase Inhibitors: qHTS Assay for Human alpha-Galactosidase at pH 4.5 (AID 992); further: 0% is about no effect
Outline: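 Enzyme at 2 nM final was combined with compound (0.7 nM to 77 uM) and 80 uM 4-methylumbelliferyl alpha-D-galactopyranoside in 50 mM citric acid, 0.005% Tween-20, pH 4.5. After 20 min at room temperature, fluorescence was read (Ex 365/Em 440 nm); AC50 came from Hill fits.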

[14] = target: alpha-glucosidase (Oryza sativa, rice) (UniProt Q653V4); assay: Counterscreen for Glucocerebrosidase Inhibitors: qHTS Assay for Rice alpha-Glucosidase at pH 5.0 (AID 997);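 further: 0% = full activity with enzyme and -100% = basal without enzyme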
Outline: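 Rice alpha-glucosidase (4 nM final) with 400 uM 4-methylumbelliferyl-alpha-D-glucopyranoside in citrate buffer pH 5.0, 20 min at room temperature, stopped at pH 10; fluorescence 365/440 nm, compounds 0.7 nM–77 uM, AC50 from Hill fits.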

[15] = target: Cytochrome P450 3A4 (Homo sapiens) (UniProt P08684); assay: qHTS Assay for Activators of Cytochrome P450 3A4 (AID 885); further: nearly all actives have a fitted effect of over 65% in size
Outline: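 20nM CYP3A4 + 25uM Luciferin-PPXE (=KM), 200mM KPO4; cpd 10 min RT; NADPH regen, 60 min RT; stop w/ detection buffer, 20 min; luminescence. Normalized to 57 uM ketoconazole.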

[16] = target: Cytochrome P450 2D6 (Homo sapiens) (UniProt P10635); assay: qHTS Assay for Inhibitors and Substrates of Cytochrome P450 2D6 (AID 891); further: potency means the concentration at half of the fitted maximal effect; nearly all actives have a fitted effect of over 60% in size
Outline: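 Human CYP2D6 (5 nM) with 30 uM Luciferin-ME EGE (at Km) in 100 mM KPO4, compound preincubated 10 min, then NADPH regeneration system for 60 min at room temperature. Luciferin read by luminescence; normalized to 1.43 uM quinidine.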

[17] = qHTS Assay for Identification of Small Molecule Antagonists for NFkB Signaling Pathway (AID 895; active means well fitted inhibition curve with a large enough effect in the signal ratio, with a control signal flat, not every such curve was filed as active; the % refers to the signal ratio; further: potency means the concentration at half of the fitted maximal effect)
Outline: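 ME-180 NFkB-bla cells (beta-lactamase under NFkB response element), plated overnight, treated with compound then 10 pM TNF alpha (about EC50) for 5 hrs at 37 C. LiveBLAzer FRET read at 460/530 nm emission, 405 nm excitation.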

[18] = target: Cytochrome P450 2C19 (Homo sapiens) (UniProt P33261); assay: qHTS Assay for Inhibitors and Substrates of Cytochrome P450 2C19 (AID 899); further: potency means the concentration at half of the fitted maximal effect; nearly all actives have a fitted effect of over 60% in size
Outline: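 5 nM human CYP2C19 with 10uM Luciferin-H EGE (at KM) in 50mM KPO4, compound preincubated 10 min at 37C, then NADPH regeneration for 60 min at 37C. Luciferin read by luminescence after detection reagent; normalized to 57uM ketoconazole as full inhibition.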

Pyruvate kinase (Leishmania mexicana), sequence (Q27686 2-499 E452W): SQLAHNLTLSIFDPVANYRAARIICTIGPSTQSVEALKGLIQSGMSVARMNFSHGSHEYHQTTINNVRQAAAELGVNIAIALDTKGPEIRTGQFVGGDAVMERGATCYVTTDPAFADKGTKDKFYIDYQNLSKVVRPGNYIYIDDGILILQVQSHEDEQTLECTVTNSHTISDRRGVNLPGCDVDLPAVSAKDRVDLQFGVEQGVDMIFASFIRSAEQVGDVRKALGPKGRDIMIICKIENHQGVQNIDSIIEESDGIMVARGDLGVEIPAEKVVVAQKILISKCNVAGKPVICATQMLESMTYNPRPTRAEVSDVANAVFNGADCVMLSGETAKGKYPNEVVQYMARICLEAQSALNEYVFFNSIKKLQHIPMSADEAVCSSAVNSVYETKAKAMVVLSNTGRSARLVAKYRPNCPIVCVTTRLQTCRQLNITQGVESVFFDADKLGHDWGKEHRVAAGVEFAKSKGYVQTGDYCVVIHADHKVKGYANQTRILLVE
Alpha-galactosidase A (Homo sapiens), sequence (P06280 whole entry, looked up): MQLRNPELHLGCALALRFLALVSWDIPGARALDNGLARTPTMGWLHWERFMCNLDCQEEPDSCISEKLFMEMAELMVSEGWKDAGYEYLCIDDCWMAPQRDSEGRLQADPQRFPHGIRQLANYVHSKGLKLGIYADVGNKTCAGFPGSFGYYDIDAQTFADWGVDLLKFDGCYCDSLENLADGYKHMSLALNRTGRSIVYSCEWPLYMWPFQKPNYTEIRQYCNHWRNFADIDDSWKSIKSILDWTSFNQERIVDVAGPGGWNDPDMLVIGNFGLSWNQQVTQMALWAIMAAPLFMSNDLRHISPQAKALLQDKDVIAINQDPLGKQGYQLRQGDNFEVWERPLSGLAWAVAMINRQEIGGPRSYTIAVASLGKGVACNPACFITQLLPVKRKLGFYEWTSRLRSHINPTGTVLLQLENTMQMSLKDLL
Muscarinic acetylcholine receptor M1 (Rattus norvegicus), sequence (P08482 whole entry, looked up): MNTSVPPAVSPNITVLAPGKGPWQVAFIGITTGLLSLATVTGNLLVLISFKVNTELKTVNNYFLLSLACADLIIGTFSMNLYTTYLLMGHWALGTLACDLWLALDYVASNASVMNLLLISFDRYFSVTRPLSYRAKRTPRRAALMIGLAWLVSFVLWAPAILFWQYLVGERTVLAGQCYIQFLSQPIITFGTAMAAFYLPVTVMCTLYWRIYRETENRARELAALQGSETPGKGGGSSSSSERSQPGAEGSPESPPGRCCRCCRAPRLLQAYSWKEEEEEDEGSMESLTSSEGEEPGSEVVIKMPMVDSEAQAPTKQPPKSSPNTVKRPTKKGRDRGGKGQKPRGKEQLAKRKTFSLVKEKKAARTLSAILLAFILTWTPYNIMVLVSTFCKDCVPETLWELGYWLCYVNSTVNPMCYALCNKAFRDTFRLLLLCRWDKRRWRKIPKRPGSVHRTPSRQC
Glucocorticoid receptor (Homo sapiens), sequence (P04150 whole entry, looked up, the tested form may be a part): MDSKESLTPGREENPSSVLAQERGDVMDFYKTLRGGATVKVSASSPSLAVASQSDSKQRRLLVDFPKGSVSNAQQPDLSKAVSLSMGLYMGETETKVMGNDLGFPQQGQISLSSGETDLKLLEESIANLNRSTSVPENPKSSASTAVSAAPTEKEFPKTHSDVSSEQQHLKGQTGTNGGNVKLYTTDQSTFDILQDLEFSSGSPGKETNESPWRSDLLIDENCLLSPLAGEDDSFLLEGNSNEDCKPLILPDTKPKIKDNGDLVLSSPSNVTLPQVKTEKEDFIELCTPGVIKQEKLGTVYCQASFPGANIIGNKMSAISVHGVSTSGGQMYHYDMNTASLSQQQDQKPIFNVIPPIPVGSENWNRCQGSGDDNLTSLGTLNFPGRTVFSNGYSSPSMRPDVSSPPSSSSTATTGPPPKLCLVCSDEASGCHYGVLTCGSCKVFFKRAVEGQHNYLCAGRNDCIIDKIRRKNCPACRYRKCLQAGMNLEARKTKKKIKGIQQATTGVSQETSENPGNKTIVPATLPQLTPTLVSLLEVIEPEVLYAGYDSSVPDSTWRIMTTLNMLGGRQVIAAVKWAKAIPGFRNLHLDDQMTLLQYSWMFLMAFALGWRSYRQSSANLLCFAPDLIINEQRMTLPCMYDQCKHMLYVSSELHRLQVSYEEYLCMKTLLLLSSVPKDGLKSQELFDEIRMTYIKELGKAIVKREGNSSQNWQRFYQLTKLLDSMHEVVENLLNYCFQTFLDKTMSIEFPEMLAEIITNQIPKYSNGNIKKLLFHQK
3',5'-cyclic-AMP phosphodiesterase 4B (Homo sapiens), sequence (Q07343 whole entry, looked up): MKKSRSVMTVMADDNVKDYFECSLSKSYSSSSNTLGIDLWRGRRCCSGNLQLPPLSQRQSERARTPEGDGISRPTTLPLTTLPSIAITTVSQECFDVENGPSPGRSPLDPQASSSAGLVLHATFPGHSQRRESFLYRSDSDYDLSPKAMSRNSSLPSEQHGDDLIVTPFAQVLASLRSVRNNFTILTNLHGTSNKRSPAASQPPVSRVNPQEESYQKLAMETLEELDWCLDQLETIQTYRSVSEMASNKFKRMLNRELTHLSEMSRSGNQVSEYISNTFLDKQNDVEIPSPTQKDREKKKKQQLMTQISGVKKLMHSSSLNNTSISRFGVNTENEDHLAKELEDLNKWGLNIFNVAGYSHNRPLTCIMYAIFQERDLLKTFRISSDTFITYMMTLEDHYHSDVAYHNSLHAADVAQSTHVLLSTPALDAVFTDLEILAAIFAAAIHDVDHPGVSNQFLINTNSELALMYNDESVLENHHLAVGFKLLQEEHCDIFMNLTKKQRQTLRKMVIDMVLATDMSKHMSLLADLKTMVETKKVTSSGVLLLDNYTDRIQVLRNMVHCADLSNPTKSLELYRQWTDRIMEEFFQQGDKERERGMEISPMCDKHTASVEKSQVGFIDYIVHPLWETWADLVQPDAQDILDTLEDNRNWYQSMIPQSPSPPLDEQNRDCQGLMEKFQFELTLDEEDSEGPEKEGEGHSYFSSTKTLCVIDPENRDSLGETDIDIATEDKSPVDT
Pyruvate kinase PKM (Homo sapiens), sequence (P14618 whole entry, looked up): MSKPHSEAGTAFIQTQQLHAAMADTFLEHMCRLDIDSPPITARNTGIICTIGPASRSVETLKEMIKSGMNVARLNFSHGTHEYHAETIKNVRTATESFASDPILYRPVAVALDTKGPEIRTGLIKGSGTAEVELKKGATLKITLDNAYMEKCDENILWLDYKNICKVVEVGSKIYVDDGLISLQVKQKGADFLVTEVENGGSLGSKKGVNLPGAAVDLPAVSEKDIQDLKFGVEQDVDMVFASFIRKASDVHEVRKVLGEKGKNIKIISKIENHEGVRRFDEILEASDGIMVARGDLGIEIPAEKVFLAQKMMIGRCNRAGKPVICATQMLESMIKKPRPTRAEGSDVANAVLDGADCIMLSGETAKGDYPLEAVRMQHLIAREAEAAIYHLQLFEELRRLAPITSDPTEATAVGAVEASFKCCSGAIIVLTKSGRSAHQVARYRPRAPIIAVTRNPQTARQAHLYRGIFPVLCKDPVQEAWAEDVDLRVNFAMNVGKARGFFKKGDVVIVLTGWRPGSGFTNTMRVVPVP
Cytochrome P450 2D6 (Homo sapiens), sequence (P10635 whole entry, looked up): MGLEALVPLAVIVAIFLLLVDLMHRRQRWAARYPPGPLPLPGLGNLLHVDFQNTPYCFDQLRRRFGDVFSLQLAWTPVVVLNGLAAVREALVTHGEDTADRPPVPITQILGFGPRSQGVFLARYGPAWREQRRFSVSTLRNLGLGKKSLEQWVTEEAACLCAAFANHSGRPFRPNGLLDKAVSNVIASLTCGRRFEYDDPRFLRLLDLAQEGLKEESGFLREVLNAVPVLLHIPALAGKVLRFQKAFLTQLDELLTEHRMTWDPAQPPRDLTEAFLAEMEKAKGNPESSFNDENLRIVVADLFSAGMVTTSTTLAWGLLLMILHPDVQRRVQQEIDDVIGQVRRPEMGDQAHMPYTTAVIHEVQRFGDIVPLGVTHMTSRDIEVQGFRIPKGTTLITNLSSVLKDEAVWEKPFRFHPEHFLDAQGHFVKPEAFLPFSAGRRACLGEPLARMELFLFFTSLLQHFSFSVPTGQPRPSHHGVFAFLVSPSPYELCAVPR
Cytochrome P450 3A4 (Homo sapiens), sequence (P08684 whole entry, looked up): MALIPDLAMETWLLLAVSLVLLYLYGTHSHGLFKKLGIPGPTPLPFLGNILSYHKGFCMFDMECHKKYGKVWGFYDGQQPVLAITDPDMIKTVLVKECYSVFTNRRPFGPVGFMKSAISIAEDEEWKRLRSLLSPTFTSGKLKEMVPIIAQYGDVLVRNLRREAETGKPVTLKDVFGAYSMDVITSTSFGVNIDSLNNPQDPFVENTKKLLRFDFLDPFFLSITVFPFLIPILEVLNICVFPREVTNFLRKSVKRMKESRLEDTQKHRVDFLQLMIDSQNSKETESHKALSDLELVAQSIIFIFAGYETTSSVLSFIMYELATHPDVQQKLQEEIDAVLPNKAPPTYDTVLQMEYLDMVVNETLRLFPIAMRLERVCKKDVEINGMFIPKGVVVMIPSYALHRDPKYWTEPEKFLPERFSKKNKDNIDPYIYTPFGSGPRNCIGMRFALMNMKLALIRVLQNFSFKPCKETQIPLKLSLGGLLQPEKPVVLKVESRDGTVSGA
Cytochrome P450 2C19 (Homo sapiens), sequence (P33261 whole entry, looked up): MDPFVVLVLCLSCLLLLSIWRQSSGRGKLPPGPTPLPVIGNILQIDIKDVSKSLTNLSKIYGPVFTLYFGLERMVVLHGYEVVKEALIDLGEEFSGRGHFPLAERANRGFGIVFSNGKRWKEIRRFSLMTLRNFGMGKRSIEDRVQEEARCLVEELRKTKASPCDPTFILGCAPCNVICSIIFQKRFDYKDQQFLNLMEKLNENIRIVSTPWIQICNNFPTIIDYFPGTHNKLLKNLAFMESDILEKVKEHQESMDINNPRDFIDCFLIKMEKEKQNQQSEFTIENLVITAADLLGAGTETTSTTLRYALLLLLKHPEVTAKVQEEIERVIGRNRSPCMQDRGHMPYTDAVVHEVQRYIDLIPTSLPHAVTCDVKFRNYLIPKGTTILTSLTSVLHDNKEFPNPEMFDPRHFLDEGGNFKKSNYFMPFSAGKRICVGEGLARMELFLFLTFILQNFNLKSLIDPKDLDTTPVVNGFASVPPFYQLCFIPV

NCCC[C@@](N)(C(=O)O)C(F)F
inactive: activity change, negative = inhibition [1] 6.84% [at 38 µM] | activity change, negative = inhibition [2] -7.76% [at 38 µM] | activity, negative = inhibition [3] 2.8% [at 38 µM] | Potency [4] > 46 µM | Potency [5] > 46 µM | Potency [6] | Potency [7] | outcome [8] | Potency [9] | Potency [10] | Potency [11] | outcome [12] | outcome [13] | outcome [14]

Cn1c(=O)c2c(nc(/C=C\c3cccc(Cl)c3)n2C)n(C)c1=O
inactive: activity change, negative = inhibition [1] 7.2% [at 38 µM] | activity change, negative = inhibition [2] -6.69% [at 38 µM] | activity, negative = inhibition [3] -14.4% [at 38 µM] | Potency [4] > 46 µM | Potency [5] > 46 µM | Potency [6] | Potency [7] | Potency [9] | Potency [10] | Potency [11] | outcome [12] | outcome [13] | outcome [14]

CCCN1C[C@@H](CSC)C[C@H]2c3cccc4[nH]cc(c34)C[C@@H]21
active: Potency [16] 0.1 µM
inactive: activity change, negative = inhibition [1] 10.4% [at 38 µM] | activity change, negative = inhibition [2] -24.1% [at 38 µM] | activity, negative = inhibition [3] -10.6% [at 38 µM] | Potency [4] > 46 µM | Potency [5] > 46 µM | Potency [7] | Potency [15] | Potency [17] | Potency [9] | Potency [11] | outcome [12] | outcome [13] | outcome [14]

C[N+](C)(C)CCN[N@@+]1(C)CCCc2ccccc21
inactive: activity change, negative = inhibition [1] -2.74% [at 7.69 µM] | activity change, negative = inhibition [2] -8.45% [at 7.69 µM] | activity, negative = inhibition [3] 7.61% [at 7.69 µM] | Potency [4] > 46 µM | Potency [5] > 9.22 µM | activity change, negative = inhibition [6] 4.98% [at 11.4 µM] | Potency [7]

CC(C)(C)c1cc(Br)c(O)c(CN(Cc2cc(C(C)(C)C)cc(Br)c2O)C2CCCCC2)c1
inactive: activity change, negative = inhibition [1] 10.4% [at 7.69 µM] | activity change, negative = inhibition [2] 3.39% [at 7.69 µM] | activity, negative = inhibition [3] -1.22% [at 7.69 µM] | Potency [4] > 46 µM | Potency [5] > 9.22 µM | activity change, negative = inhibition [6] 19.2% [at 11.4 µM] | Potency [7]
active: Potency [16] 0.199 µM | Potency [18] 0.631 µM

OC[C@@H]1O[C@@H](n2cnc3c(Nc4ccccc4)ncnc32)[C@@H](O)[C@H]1O
inactive: activity change, negative = inhibition [1] 7.84% [at 38 µM] | activity change, negative = inhibition [2] 0.0847% [at 38 µM] | activity, negative = inhibition [3] -14.3% [at 38 µM] | Potency [4] > 46 µM | Potency [5] > 46 µM | Potency [6] | Potency [7] | Potency [10] | Potency [11] | outcome [12] | outcome [13] | outcome [14]
active: Potency [17] 2.24 µM | Potency [9] 3.98 µM
